Assay results reported in PubChem BioAssay.
Activity calls are given as the source filed them.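 The calls were made as follows: active = compounds killing one labelled cell type while sparing the other, by normalised counts and ratio limits, not self-fluorescent; inactive = the rest.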

Test: differential killing of epithelial or mesenchymal cells, primary screen, imaging, PC-3E GFP, TEM4-18 mCherry, co-culture (AID 1345086);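 also: cells exposed to compound for 72 h before imaging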;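 as to red/green cell ratio (normalised): normalised mesenchymal count divided by normalised epithelial count so high means epithelial killing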
Details: imaging cell counts, at 1 µM; for red/green cell ratio (normalised): actives lie on both sides, counts scaled to control wells, 1 = unselective
[1] = measured here: epithelial PC-3E GFP cell survival
[2] = measured here: mesenchymal TEM4-18 mCherry cell survival

Row | SMILES | red/green cell ratio (normalised) | normalised cell number [1] | normalised cell number [2]
1 | COc1cc(OC)c2c(c1)OC(c1ccccc1)CC2=O (centres undefined) | 1.1 (inactive) | 0.99 | 1.08
2 | c1ccc(SCC2CCCNC2)cc1 (centres undefined) | 0.86 (inactive) | 1.24 | 1.06
3 | COC(=O)C1O[C@H](O[Si](C)(C)C(C)(C)C)[C@@H](O)[C@@H](OC(=O)c2ccccc2)C1OC(=O)c1ccccc1 (some centres undefined) | 0.98 (inactive) | 1.18 | 1.15
4 | COC1=CC(=O)OC1(O)C(C)C (centres undefined) | 1.07 (inactive) | 0.83 | 0.89
5 | Nc1nc(=S)c2ncn(C3O[C@H](CO)[C@@H](O)[C@H]3O)c2[nH]1 (some centres undefined) | 0.83 (inactive) | 1.02 | 0.85
6 | C[C@H](O)CCc1ccc(C(=O)O)nc1 | 0.97 (inactive) | 1.16 | 1.13
7 | Cc1cc2c(CO)cc(O)cc2o1 | 1 (inactive) | 0.92 | 0.92
8 | O=C(O)CCCCCCCC(O)C(O)CCCCCCO (centres undefined) | 1.02 (inactive) | 1.11 | 1.13
9 | NCCC[C@H](N)CC(=O)NC1CNC(=O)[C@H]([C@H]2C[C@H](O)N=C(N)N2)NC(=O)/C(=C/NC(N)=O)NC(=O)[C@H](CO)NC(=O)[C@H](CO)NC1=O (some centres undefined) | 0.82 (inactive) | 1.24 | 1.02
10 | CC(=O)O[C@H]1CC[C@@]2(C)C(=CCC3C2CC[C@@]2(C)C3CC[C@@H]2C(C)CCCC(C)C)C1 (some centres undefined) | 1.16 (inactive) | 0.99 | 1.15
11 | CN(C(=O)OCc1ccccc1)C1C(O[C@@H]2OC(COS(=O)(=O)O)C(NC(=O)OCc3ccccc3)[C@H](OS(=O)(=O)O)[C@H]2OS(=O)(=O)O)OC2C[C@@H](NC(=O)OCc3ccccc3)[C@@H](OC3C(NC(=O)OCc4ccccc4)C[C@@H](NC(=O)OCc4ccccc4)[C@H](OS(=O)(=O)O)[C@H]3OS(=O)(=O)O)OC2C1OS(=O)(=O)O (some centres undefined) | 0.95 (inactive) | 1.05 | 1
12 | Cc1ccc(S[C@H]2OC3COC(c4ccccc4)OC3[C@@H]3OC(=O)N[C@H]23)cc1 (some centres undefined) | 1.55 (inactive) | 0.36 | 0.55
13 | C#C[C@]1(O)CCC2C3CCC4=CC(=O)CC[C@@H]4C3CCC21CC (some centres undefined) | 1.14 (inactive) | 1.07 | 1.21
14 | COc1cc2c(c3oc4ccccc4c(=O)c13)[C@@H]1C=CO[C@@H]1O2 | 0.91 (inactive) | 0.44 | 0.4
15 | CC1(C)CC2C1CCC1(CBr)CCC3C(CC(=O)O)C(=O)OC32C1 (centres undefined) | 0.9 (inactive) | 1.14 | 1.02
16 | COC(=O)[C@@H]1C(O)CC[C@H]2CN3CCc4c([nH]c5ccccc45)[C@@H]3C[C@@H]21 (some centres undefined) | 1.2 (inactive) | 0.88 | 1.07
17 | COc1cc(C)c(Oc2cc(C)cc(O)c2O)c(O)c1 | 0.97 (inactive) | 1.18 | 1.15
18 | Cc1nc(COP(=O)(O)O)cc(CN(CCN(CC(=O)O)Cc2cc(COP(=O)(O)O)nc(C)c2[O-])CC(=O)O)c1[O-].[Mn+2] | 0.88 (inactive) | 1.27 | 1.12
19 | COc1cccc2c1C(=O)OCc1cc(C)cc(O)c1O2 | 0.9 (inactive) | 1.17 | 1.05
20 | OC[C@H]1O[C@H](Oc2cc(O)cc(/C=C/c3ccc(O)cc3)c2)[C@H](O)[C@@H](O)[C@@H]1O | 0.79 (inactive) | 1.3 | 1.03

Row | SMILES | red/green cell ratio (normalised) | normalised cell number [1] | normalised cell number [2]
21 | CC1CCCC(O)/C=C/C(O)C(=O)c2c(O)cc(O)cc2CC(=O)O1 (centres undefined) | 1.11 (inactive) | 0.89 | 0.99
22 | C=C/C(C)=C\CC1[C@](C)(O)CC[C@H]2C(C)(C)CCC[C@]12C (some centres undefined) | 1.09 (inactive) | 1.11 | 1.2
23 | CC1COc2c(N)c(F)cc3c(=O)c(C(=O)O)cn1c23 (centres undefined) | 0.95 (inactive) | 1.07 | 1.01
24 | O=C(O)CCc1ccccc1O | 0.97 (inactive) | 1.1 | 1.07
25 | Cc1ccc(S[C@H]2OC(COCc3ccccc3)C(O)[C@@H]3OC(=O)N[C@H]23)cc1 (some centres undefined) | 1.07 (inactive) | 0.9 | 0.96
26 | COC1=CC(=O)C[C@@H](C)[C@]12Cc1c(Cl)c(OC)cc(OC)c1C2=O | 0.76 (inactive) | 1.33 | 1.01
27 | O=C(O)c1c(Cl)nc(Cl)c2ccccc12 | 1.02 (inactive) | 0.97 | 0.99
28 | C[C@@H]1CC[C@H]2C(C)(C)C3CC12CC[C@@]3(C)O (some centres undefined) | 0.98 (inactive) | 0.93 | 0.91
29 | COc1cc(OC)c2c(=O)c(OC)c(-c3ccccc3)oc2c1 | 0.85 (inactive) | 1.32 | 1.13
30 | CC1(C)CC[C@]2(C(=O)O)CC[C@]3(C)C(=CCC4[C@@]5(C)CC[C@H](O)[C@@](C)(CO)C5CC[C@]43C)C2C1 (some centres undefined) | 0.94 (inactive) | 1.05 | 0.98
31 | C[C@@H]1CC[C@H]2[C@@H](C)C(O)O[C@@H]3O[C@]4(C)CC[C@@H]1[C@]32OO4 (some centres undefined) | 0.74 (inactive) | 1.16 | 0.85
32 | CC(C)=CCC/C(C)=C\CC1=C(C)C(=O)c2ccccc2C1=O | 0.98 (inactive) | 1.11 | 1.09
33 | CC/C=C1C=C(/C=C/CO)C(=O)O/1 | 1.01 (inactive) | 1.05 | 1.06
34 | O=C(O)C1O[C@@H](O)[C@@H](O)[C@@H](O)C1O (some centres undefined) | 0.93 (inactive) | 1.22 | 1.13
35 | C[C@H]1C[C@H]2C(=O)O[C@H]([C@@H](C)CCCC[C@@H](C)O)C[C@@H](O)[C@H](C)C(=O)NC(Cc3ccccc3)C(=O)N2C1 (some centres undefined) | 0.93 (inactive) | 1.14 | 1.05
36 | CC1=C2[C@H](C=C3CCC[C@@H](C)[C@]3(C)[C@@H]2O)OC1=O | 0.84 (inactive) | 1.01 | 0.85
37 | CC(C)=CCC[C@H](C)[C@H]1CC[C@]2(C)C[C@@H]3C(C)=CC(=O)[C@@H]3/C(C=O)=C\C[C@@H]12 | 0.9 (inactive) | 1.16 | 1.04
38 | C=C1C(=O)O[C@@H]2C(=O)O[C@@H](CCCCCCCC)[C@H]12 | 0.86 (inactive) | 1.04 | 0.89
39 | COC(=O)c1c[nH]c2c(OC)c(F)c(F)cc2c1=O | 1.14 (inactive) | 1.06 | 1.21
40 | C/C1=C\[C@H](C)C[C@H](C)[C@@H](C)OC(=O)[C@H](Cc2ccccc2)NC(=O)[C@@H](C)C(=O)C(C)C1O (some centres undefined) | 0.99 (inactive) | 1.08 | 1.06

Row | SMILES | red/green cell ratio (normalised) | normalised cell number [1] | normalised cell number [2]
41 | CC(C)[C@H]1COC(=S)N1C(C)CC(=O)N1CCOC1=O (some centres undefined) | 1.02 (inactive) | 1.09 | 1.11
42 | C=C(C)C#CC1=C[C@@H](O)[C@@H]2O[C@]2([C@H](O)C=C(C)C)[C@@H]1O | 0.95 (inactive) | 0.96 | 0.91
43 | C=C1OC(=O)C23C(O)C(=O)CC(OC12)C3C (centres undefined) | 0.89 (inactive) | 1.19 | 1.06
44 | CC1=CO[C@]2(C1=O)[C@H]1C(=O)O[C@]3(C[C@@H]2C)C(C)=CC(=O)O[C@]13O | 0.85 (inactive) | 1.16 | 0.99
45 | COC(=O)CC1C(C)(C)C(OC(C)=O)[C@@H]2[C@@H](OC(C)=O)[C@]34O[C@@]2(O)C1(C)C3CC[C@]1(C)C4=CC(=O)O[C@H]1c1ccoc1 (some centres undefined) | 1.07 (inactive) | 0.89 | 0.95
46 | CC(C)(O)CC[C@@H](O)[C@](C)(O)C1CC[C@@]2(O)C3=CC(=O)C4C[C@@H](O)[C@@H](O)C[C@]4(C)C3CC[C@]12C (some centres undefined) | 0.93 (inactive) | 0.94 | 0.88
47 | O=C(O)C1CCN(C(=O)OCc2ccccc2)CC1 | 1.04 (inactive) | 0.9 | 0.94
48 | CC(C)[C@H]1COC(=O)N1C(=O)CC(C)N1C(=S)OC[C@H]1c1ccccc1 (some centres undefined) | 1.05 (inactive) | 1.07 | 1.12
49 | C[C@@H]1OC(O[C@H]2[C@H](O)[C@@H](O)[C@H](OC[C@H]3O[C@@H](OC(=O)[C@]45CCC(C)(C)CC4C4=CCC6[C@@]7(C)CC[C@H](OC8OC[C@H](O)[C@H](O)[C@H]8OC8O[C@@H](C)[C@H](O)[C@@H](O)[C@H]8O)[C@@](C)(CO)C7CC[C@@]6(C)[C@]4(C)CC5)[C@H](O)[C@@H](O)[C@@H]3O)O[C@@H]2CO)[C@H](O)[C@H](O)[C@H]1O (some centres undefined) | 0.98 (inactive) | 0.96 | 0.93
50 | C=C(C)[C@@H]1CC[C@]2(CO)CC[C@]3(C)[C@H](CCC4[C@@]5(C)CC[C@H](O)C(C)(C)C5CC[C@]43C)C12 (some centres undefined) | 0.84 (inactive) | 1.09 | 0.91
51 | C=C1OC(=O)C23C1OC(CC(O)C2O)C3C (centres undefined) | 0.9 (inactive) | 1.26 | 1.14
52 | COC(=O)C[C@H]1C2(C)CC34OC5(C)O[C@]6(C7/C(=C(/OC)C(C)C)C(=O)O[C@@H](c8ccoc8)[C@]7(C)C(OC(=O)C(C)C)[C@@H](OC)[C@]6(O5)C13C)[C@H](OC)[C@@]4(OC)C2OC(C)=O (some centres undefined) | 0.95 (inactive) | 1.04 | 1
53 | O=C(O)CC1OCc2c(O)cccc21 (centres undefined) | 0.47 (inactive) | 0.95 | 0.44
54 | c1ccc(OCC2CCNC2)cc1 (centres undefined) | 0.83 (inactive) | 1.17 | 0.97
55 | C/C=C/[C@@H]1CC[C@@H]2C[C@H](C)CC[C@H]2[C@]1(C)C(=O)[C@H]1OC(=O)[C@@H](CO)N(C)C1=O | 1.09 (inactive) | 1.06 | 1.15
56 | COC1=CC[C@@]2(C)[C@@](O)(CC[C@H]3Cc4c([nH]c5ccccc45)[C@@]32C)[C@@]12CC(=O)[C@](O)(C(C)(C)OC(C)=O)O2 | 0.97 (inactive) | 1.15 | 1.11
57 | CC(=O)OCC1O[C@H](Sc2ccc(C)cc2)[C@@H]2[C@@H](OC(=O)N2Cc2ccccc2)C1OC(C)=O (some centres undefined) | 0.83 (inactive) | 1.3 | 1.08
58 | CCC1=CC2CN(C1)Cc1c([nH]c3ccccc13)[C@@](C(=O)OC)(c1cc3c(cc1OC)N(C)[C@H]1[C@@](O)(C(=O)OC)[C@H](OC(C)=O)[C@]4(CC)C=CCN5CC[C@]31[C@@H]54)C2 (some centres undefined) | 1.47 (inactive) | 0.13 | 0.2
